Here are results for 95 compounds from PubChem BioAssay AID2315 (National Center for Advancing Translational Sciences (NCATS), 2010).

Where “and” joins values, the source holds several entries; their conditions need not be identical. Identical values can stand only once. The whole screen tested about 290,000 compounds, of which about 27,000 (9.3%) were called active. The sample holds actives, similar compounds and a random draw of the others, so the mix is not that of the screen. A number with no mark means an inactive call. Cut-off read from the data, not from the text of the source: active = inhibition mostly above about 28% (no sharp cut-off); inactive = mostly below about 43%.

The nature of this assay: A qHTS for Small Molecule Inhibitors of Shiga Toxin. Note: 0% is about no effect. To be noted: Vero cells, Shiga toxin protein synthesis inhibition reporter; at 38.7 µM, stronger effect = higher value. A general note: qHTS replaces the single test concentration by a dilution series.
In general, inhibition refers to the change of the read-out against control, counted positive when it falls. Consider `CCCc1cc(-c2n[nH]c(=S)n2CC)c2ccccc2n1`, for which the inhibition was -6.2%.

Turning to `O=C(CN1C2=NCCN2c2ccccc21)c1cccs1`, the inhibition was -3.32%.

`Cc1cc(C(=O)Nc2c(C)n(C)n(-c3ccccc3)c2=O)cs1`: the inhibition was -6.98%.

As to `C=CCSc1nnc(NC(=O)c2ccc(NC(C)=O)cc2)s1`, the inhibition was 26.6%.

For the compound `O=C(/C=C/NCc1ccc(F)cc1)c1ccccc1`, the inhibition was 61.7% (active).

Turning to `CCc1ccc(-c2cc(C)no2)cc1S(=O)(=O)NCCc1ccc(S(N)(=O)=O)cc1`, the inhibition was -11%.

`CCN1C(=S)N[C@@H](c2cccc(C(F)(F)F)c2)C(C(=O)OC)=C1C`: the inhibition is -10.1%.

Regarding `O=c1c(-c2ccc(Cl)cc2)[n+]([O-])c2ccccc2n1OCc1nc2ccccc2[nH]1`, the inhibition was 59.6% (active).

With `Cc1noc(C)c1CCC(=O)N1CCCC(CO)(Cc2ccccc2)C1` (stereo not given), the inhibition is 98.7% (active).

Regarding `O=S(=O)(Nc1cccc(-n2cnnn2)c1)c1cnc(Cl)c(Cl)c1`, the inhibition is -9.74%.

On to `O=C(N/N=C/c1ccccn1)C12CC3CC(CC(C3)C1)C2`, for which the inhibition was 0% (active).

`Cc1nn(C(C)C(=O)NCCC2=CCCCC2)c(=O)c2nn(-c3ccccc3)c(C)c12` (stereo not given): the inhibition was 18.5%.

With `CC(=O)NCCc1nc2cc(NC(=O)c3ccccc3)ccc2n1C`, the inhibition is 38.3%.

Consider `O=C(NNC(=O)c1csc(-c2cccnc2)n1)Nc1ccc(Cl)cc1`, for which the inhibition was 4.07%.

Turning to `Cc1ccc(/C=N/NC(=O)CSc2ccccn2)o1`, the inhibition was 17.6%.

`COc1ccc(NC(=O)c2cccc(NC(=O)c3ccco3)c2)c(OC)c1`: the inhibition was 7.82%.

For `CCOCCCNC(=O)C(NC(=O)CNC(=O)c1ccccc1)c1ccc(OC)cc1` (stereo not given), the inhibition is -6.33%.

Turning to `CCOc1ccc(C2C(C#N)=C(N)N(N(C)C)C3=C2C(=O)CCC3)cc1` (stereo not given), the inhibition was -5.92%.

Take `S=C(NCCc1ccccc1)N1CCCCC1`: the inhibition was 66.4% (active).

Take `Cc1ccc(C)c(C(C)NC(=O)C2CCCO2)c1` (stereo not given): the inhibition was -10.5%.

With `COc1ccc(CC(NC(C)=O)C(=O)NC2CCN(C(=O)c3ccc(Cl)cc3)CC2)cc1` (stereo not given), the inhibition is -3.77%.

As for `Cc1cc(C(F)F)nn1CC(=O)NC1CCCCCC1`, the inhibition was -2.84%.

Take `COC(=O)c1cccc(N(C(=O)c2ccco2)C(C(=O)NC2CCCC2)c2ccco2)c1` (stereo not given): the inhibition is -1.98%.

For `CC(C)(C)c1csc(NC2=NS(=O)(=O)c3ccccc32)n1`, the inhibition was 97.3% (active).

As for `O=C(CNC(=O)c1ccccc1F)c1ccc(Br)cc1`, the inhibition is 79.7% (active).

Regarding `O=C(CN1C(=O)S/C(=C\c2ccccc2Cl)C1=O)NC1C=CS(=O)(=O)C1` (stereo not given), the inhibition is -2.51%.

Turning to `O=C(Nc1ccccc1Cl)c1ccc2nsnc2c1`, the inhibition is 102% (active).

With `CC1=C(C(=O)Nc2ccccc2)S(=O)(=O)CCO1`, the inhibition is 31.9%.

For the compound `CCCc1nn(C)c2c(=O)[nH]c(-c3cc(S(N)(=O)=O)ccc3OCC)nc12`, the inhibition is -4.47%.

As for `COc1ccccc1CNC(=O)C1CCN(C(=O)[C@@H]2Cc3ccccc3CN2)CC1`, the inhibition is 13.3%.

Regarding `COc1cc(C(=O)NCC2(c3ccccc3)CCCC2)ccc1OC(C)C`, the inhibition is 4.68%.

In the case of `Cc1cc(=O)cc(C)n1-c1ccc(Cl)c(Cl)c1`, the inhibition is 14.3%.

For the compound `Cc1ccc(C23CC4CC(CC(C(=O)NCC(=O)O)(C4)C2)C3)cc1`, the inhibition was -7.52%.

For `COc1ccc(NS(=O)(=O)c2ccc(N3CCN(CCO)CC3)c([N+](=O)[O-])c2)cc1`, the inhibition is -10.2%.

As for `Cn1nc(-c2ccccc2)c(-c2nc(-c3ccc(Cl)cc3)no2)c1Cl`, the inhibition is -16%.

On to `CCOc1ccccc1NC(=S)N1CCN(c2cccc(C)c2C)CC1`, for which the inhibition is -4.41%.

`COc1ccc(N(CC(=O)NCc2ccc(F)cc2)C(=O)CCC(=O)Nc2nccs2)cc1`: the inhibition is -15.4%.

As for `O=C(NCCCN1CCOCC1)c1cc(-c2cccc(O)c2)on1`, the inhibition is 23.1%.

Turning to `O=C(Nc1ccc2c(c1)OCO2)C1CC(c2c(F)cccc2Cl)=NO1` (stereo not given), the inhibition is 72.1% (active).

Consider `O=S(=O)(c1ccc(Br)cc1)N1CCC(c2nc3ccccc3[nH]2)CC1`, for which the inhibition is 20.1%.

Turning to `CC(NC(=O)COC(=O)c1ccc2c(c1)OCO2)c1ccccc1` (stereo not given), the inhibition was 17.4%.

As to `CCN(CC)c1ccc(C(=O)NNC(=O)CCc2nc3ccccc3c(=O)[nH]2)cc1`, the inhibition was 10.9%.

As to `Cc1ccc(S(=O)(=O)NCCCn2ccnc2)cc1C(=O)NC(C)C`, the inhibition was -5.57%.

Turning to `S=c1[nH]nc(CSCc2ccc(Cl)cc2Cl)n1-c1ccccc1`, the inhibition was -6.51%.

For `N#Cc1cccc(NC(=O)CN2CCCCCC2)c1`, the inhibition was 2.24%.

As to `CC(C)(C)NC(=O)C(c1ccc(Cl)cc1)N(CCO)C(=O)c1snc(C(N)=O)c1N` (stereo not given), the inhibition is -5.05%.

As to `CC(=O)NS(=O)(=O)c1ccc(N/C(N)=N/c2nc(C)cc(C)n2)cc1`, the inhibition is 4.41%.

Turning to `O=C(NCc1ccccc1Cl)C1CCCO1` (stereo not given), the inhibition was 19.8%.

For the compound `Cc1cccc(NC(=O)c2ccc3c(=O)n(CC4CCCO4)c(=S)[nH]c3c2)c1` (stereo not given), the inhibition is -1%.

`O=C(Nc1cccc(NC(=O)c2ccccc2[N+](=O)[O-])c1)c1ccccc1Cl`: the inhibition was 30.9%.

On to `CCCc1cc(-c2nc(-c3ccc(C)cc3)cs2)ccn1`, for which the inhibition was 68% (active).

Turning to `CCc1c(C)sc(NC(=O)/C=C/c2ccc3c(c2)OCO3)c1C(=O)OC`, the inhibition was -7.04%.

Regarding `O=C(CC1C(=O)NCCN1C(=O)c1ccc([N+](=O)[O-])cc1)Nc1cccc(Cl)c1` (stereo not given), the inhibition was -30.7%.

For `COc1ccc(C2NC(=O)C(=O)/C2=C(\O)c2ccc(Cl)cc2)cc1OC` (stereo not given), the inhibition was -18%.

As for `CC(=O)Nc1cccc(C(=O)OCN2C(=O)c3ccccc3C2=O)c1`, the inhibition is -7.54%.

Turning to `CCCNC(=O)c1c(Cl)cnn1-c1ccc(C)cc1`, the inhibition was 59.9% (active).

Take `Cc1nn(-c2ccccc2)c(NC(=O)c2cccs2)c(-c2ccc(Cl)cc2)c1=O`: the inhibition is 7.45%.

On to `c1ccc(Nc2nc(N3CCOCC3)c3ccccc3n2)cc1`, for which the inhibition was -9.05%.

Take `COc1ccc(S(=O)(=O)N(CC(=O)NCc2ccco2)c2ccc(F)cc2)cc1`: the inhibition was 35.2%.

Take `CCOc1cc(C(=O)O)ccc1OCCOc1ccccc1`: the inhibition was 2.96%.

Regarding `C/C(=N\Nc1ncc(Cl)cc1Cl)c1cccs1`, the inhibition is 101% (active).

For the compound `CN(C)c1ccc(-n2cccc2/C=N/n2cnnc2)cc1`, the inhibition was 61% (active).

In the case of `Cc1occc(=O)c1OCc1c(Cl)cccc1Cl`, the inhibition is -6.59%.

As for `Cc1cccc(C)c1OCC(=O)NC(Cc1c[nH]c2ccccc12)C(=O)O` (stereo not given), the inhibition was -4.32%.

On to `NC(=O)c1c(Nc2nc3c(F)cccc3s2)sc2c1CCCC2`, for which the inhibition was 13.4%.

For the compound `Cc1cc2oc(=O)cc(CN(C)Cc3ccc(OC(F)F)cc3)c2cc1Cl`, the inhibition was 17.5%.

Regarding `O=C(N/N=C/c1ccc2c(c1)OCO2)c1ccc(Cn2cc([N+](=O)[O-])cn2)o1`, the inhibition was 39.5% (active).

With `CCOc1ccc(C(=O)Nc2nccs2)cc1[N+](=O)[O-]`, the inhibition was 69.4% (active).

Turning to `CCOC(=O)C1(Cc2ccccc2C)CCCN(C(=O)c2ccc(COC)o2)C1` (stereo not given), the inhibition was 121% (active).

In the case of `COc1cccc(C2Nc3cccc4cccc(c34)N2)c1`, the inhibition was -2.47%.

Consider `Cc1ccc2nc(N(CCN(C)C)C(=O)C3=COCCO3)sc2c1`, for which the inhibition is 6.59%.

Turning to `CSc1nnc(CNC(=O)c2ccccc2)n1-c1ccc(F)cc1`, the inhibition was -6.7%.

For the compound `CCOc1c(CNCc2ccc(C(=O)O)cc2)cccc1OC`, the inhibition was 11.6%.

Regarding `COc1cccc(CNC(=O)C2CCCN(c3ncnc4c3nc3n4CCCCC3)C2)c1` (stereo not given), the inhibition was -3.2%.

As to `S=C(NNC(=S)NC1CC2CCC1C2)NC1CC2C=CC1C2` (stereo not given), the inhibition is 38%.

In the case of `Cc1cccc(C(=O)N2CCC(c3nc4ccccc4s3)CC2)c1`, the inhibition was -12.1%.

As for `Cc1ccc(Cc2cnc(NC(=O)/C(C#N)=C/c3ccc(-c4cccc([N+](=O)[O-])c4)o3)s2)cc1`, the inhibition was 19.7%.

With `Cn1c(Cc2cccs2)nnc1SCC(=O)Nc1ccccc1`, the inhibition is -7.01%.

For the compound `COc1ccc(C(=O)c2c(C)c(CCC#N)n3ccccc23)c(OC)c1`, the inhibition was -12.7%.

`Cc1ccc(OCC(=O)Nc2ccc(S(=O)(=O)Nc3ccccn3)cc2)cc1`: the inhibition was 2.76%.

For `O=C(O)Cc1csc(-c2cccc(Oc3ccccc3)c2)n1`, the inhibition was -2.34% and 18.5%.

For the compound `CC(=O)NN1C(=O)c2ccccc2NC1c1ccccc1` (stereo not given), the inhibition was 4.01%.

In the case of `NC(=O)C1CCN(C(=O)CC2C(=O)NCCN2Cc2cccc(Oc3ccccc3)c2)CC1` (stereo not given), the inhibition was -10.2%.

With `O=C(CCC1CCCN(C(=O)Cc2ccc(F)cc2)C1)N1CCN(c2ccccn2)CC1` (stereo not given), the inhibition was -2.14%.

Turning to `CCCCCOc1ccc(CSC2=NCCN2)cc1[N+](=O)[O-]`, the inhibition was 63.7% (active).

As to `COC(=O)c1ccccc1NC(=O)Cc1ccccc1OC`, the inhibition is 0.83%.

As to `Cc1cc(C)cc(NC(=O)N(C)Cc2ccccc2)c1`, the inhibition is 13.5%.

Turning to `COc1ccccc1N1CC(C(=O)Nc2nnc(SCC(=O)NC(C)C)s2)CC1=O` (stereo not given), the inhibition is 4.29%.

For `COc1cc(C(=O)N/C(=C\c2cn(C)c3ccccc23)C(=O)N2CCOCC2)cc(OC)c1OC`, the inhibition was -2.55%.

On to `COc1cccc(C(=O)NNC(=O)/C=C/c2ccccc2)c1`, for which the inhibition is -15.7%.

Consider `CC1CC(C)CN(C(=O)CCNC(=O)Cn2cnc3ccccc3c2=O)C1` (stereo not given), for which the inhibition was -11.9%.

For the compound `Cc1ccnc(NC(=O)CCC(=O)N(CC(=O)NCc2ccccc2)Cc2ccco2)c1`, the inhibition was -4.34%.

`CN1CCN(/N=C/c2ccc(C#N)cc2)CC1`: the inhibition was 81.4%.

As for `O=C(/C=C/c1ccc(F)cc1)NCCNC(=O)/C=C/c1ccc(F)cc1`, the inhibition was -7.35%.

With `COC1=C(N2CCOCC2)C(=O)c2ccccc2C1=O`, the inhibition was -6.31%.
